Results on 26 molecules are retold here after PubChem BioAssay (NCI).

SMILES strings stand for the structures. This is part of a sample that, as a whole, favours compounds with a hit. Of some 83,000 tested, about 20% had one in any assay.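 Single-concentration screen, 48 h exposure, 96-well plates. Endpoint: percent growth. Below 10 = active.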 Unmarked numbers belong to inactive results. Calls of active or inactive are those of the source.

Some test systems named below: T-47D breast; BT-549 breast; MDA-MB-435 melanoma; SW-620 colon; MCF7 breast; HCT-116 colon; HCC-2998 colon; KM12 colon.
What all share (assay): NCI-60 one-dose screen, 48 h (100 = growth as untreated, 0 = no growth, -100 = all killed)
What all share (details): 10 µM unless noted

Turning to `O=C1C(=O)c2cccnc2-c2ncccc21`, the growth with T-47D breast is -68.8% (active); in the experiment on BT-549 breast it was -11.7% (active); in the experiment on MDA-MB-435 melanoma it was -69.6% (active); in the experiment with SW-620 colon, -95.6% (active); in the experiment with MCF7 breast it was -55.4% (active); in the experiment with HCT-116 colon it was -100% (active). The growth is 30.5% with HCC-2998 colon and -47.2% (active) in the experiment with KM12 colon.

Consider `O=C1Nc2ccc(Br)cc2C1=O`, for which the growth was 96.2% in the experiment with T-47D breast; 105% with BT-549 breast; 98.3% with MDA-MB-435 melanoma; 86% with SW-620 colon; 91.5% with MCF7 breast; 94.2% in the experiment on HCT-116 colon. Also, the growth in the experiment on HCC-2998 colon is 111%; with KM12 colon, 96.7%.

Take `O=C(Nc1ccc(Cl)c(Cl)c1)Nc1ccccc1O`: the growth was 50.7% in the experiment on T-47D breast; 105% with BT-549 breast; 76.2% with MDA-MB-435 melanoma; 90.1% in the experiment with SW-620 colon; 51.9% in the experiment with MCF7 breast; 60.7% in the experiment with HCT-116 colon. Further, the growth in the experiment with HCC-2998 colon is 80.4%; in the experiment with KM12 colon it was 96.5%.

For the molecule `Cc1cc(=O)oc2cc(O)cc(O)c12`, the growth with T-47D breast is 90.5%; in the experiment on BT-549 breast, 101%; with MDA-MB-435 melanoma it was 94.7%; in the experiment with SW-620 colon it was 92%; with MCF7 breast, 98%; with HCT-116 colon, 90.5%. The growth in the experiment with HCC-2998 colon and with KM12 colon was 111% throughout.

In the case of `N#CC(I)CS(=O)(=O)c1ccccc1` (stereo not drawn), the growth in the experiment on T-47D breast was 44.6%; in the experiment with BT-549 breast, 97%; in the experiment with MDA-MB-435 melanoma, 109%; with SW-620 colon it was 26.3%; with MCF7 breast, 91.5%; with HCT-116 colon, -10.5% (active). The growth in the experiment on HCC-2998 colon was 107%; in the experiment on KM12 colon it was 96.1%.

Take `Nc1cccc2cccc([N+](=O)[O-])c12`: the growth is 113% in the experiment with T-47D breast; 105% with BT-549 breast; 108% with MDA-MB-435 melanoma; 106% in the experiment on SW-620 colon; 86.6% with MCF7 breast; 104% in the experiment with HCT-116 colon. In addition, the growth in the experiment with HCC-2998 colon is 103%; in the experiment on KM12 colon it was 113%.

`NC(=S)N/N=C\c1nccc2c(C(F)(F)F)cccc12`: the growth in the experiment on T-47D breast is 13.9%; in the experiment with BT-549 breast it was 7.77% (active); with MDA-MB-435 melanoma it was 32.6%; in the experiment on SW-620 colon it was 29.8%; in the experiment with MCF7 breast, 10.5%; in the experiment with HCT-116 colon, 9.27% (active). Moreover, the growth is 26.6% in the experiment on HCC-2998 colon and 16% with KM12 colon.

Take `CC1(C)OC2C(COC(c3ccccc3)(c3ccccc3)c3ccccc3)OC(c3c[nH]c4c(N)ncnc34)C2O1` (stereo not drawn): the growth in the experiment on T-47D breast was 43.2%; with BT-549 breast it was 77.5%; in the experiment with MDA-MB-435 melanoma it was 62.4%; in the experiment with SW-620 colon, 63.9%; in the experiment with MCF7 breast, 35%; in the experiment on HCT-116 colon, 46.7%. For the same molecule, the growth was 85.7% in the experiment on HCC-2998 colon and 50.3% in the experiment with KM12 colon.

In the case of `CCCCCCCCCCCCSC(=N)N`, the growth is -35.5% (active) with T-47D breast; 63.6% in the experiment with BT-549 breast; -73.2% (active) in the experiment on MDA-MB-435 melanoma; -61.5% (active) in the experiment on SW-620 colon; -30.8% (active) with MCF7 breast; -64.2% (active) in the experiment with HCT-116 colon. The growth in the experiment on HCC-2998 colon was -80.5% (active); in the experiment on KM12 colon it was -21.1% (active).

Consider `O=[N+]([O-])c1ccc(C2N(Cc3ccc(Cl)cc3)CCN2Cc2ccc(Cl)cc2)cc1`, for which the growth was 90% in the experiment with T-47D breast; 98.2% in the experiment on BT-549 breast; 91.5% in the experiment with MDA-MB-435 melanoma; 98.1% in the experiment on SW-620 colon; 87.3% with MCF7 breast; 72.8% in the experiment on HCT-116 colon. Further, the growth is 95.4% in the experiment with HCC-2998 colon and 101% in the experiment on KM12 colon.

Consider `COC1=CC(=O)c2c(O)c3c(c(O)c2C1=O)CC(C)(O)OC3` (stereo not drawn), for which the growth is 0.836% (active) in the experiment with T-47D breast; 28.1% in the experiment on BT-549 breast; -95% (active) with MDA-MB-435 melanoma; 16.6% in the experiment on SW-620 colon; -27.1% (active) with MCF7 breast; -27.6% (active) with HCT-116 colon. In addition, the growth with HCC-2998 colon is -20.5% (active); with KM12 colon, 9.83% (active).

For `O=C(O)c1ccc2c(c1)C(=O)c1ccccc1C2=O`, the growth is 99.7% with T-47D breast; 107% with BT-549 breast; 102% with MDA-MB-435 melanoma; 97% in the experiment on SW-620 colon; 97.7% with MCF7 breast; 106% in the experiment on HCT-116 colon. Besides, the growth in the experiment with HCC-2998 colon is 104%; in the experiment with KM12 colon it was 98.9%.

With `O=C1/C(=C/c2ccccn2)CCc2ccccc21`, the growth is 84.9% in the experiment with T-47D breast; 106% in the experiment on BT-549 breast; 88.5% with MDA-MB-435 melanoma; 85.5% in the experiment on SW-620 colon; 59.4% in the experiment with MCF7 breast; 90.4% in the experiment with HCT-116 colon. Besides, the values for the growth with HCC-2998 colon and with KM12 colon were 100% and 86.9%, respectively.

For the molecule `NC(=S)N/N=C\c1nccc2c(N)cccc12`, the growth in the experiment on T-47D breast was 11%; with BT-549 breast it was 41%; with MDA-MB-435 melanoma, 30.3%; with SW-620 colon, 37.2%; in the experiment on MCF7 breast, 22.1%; with HCT-116 colon, 19.2%. Further, the figures for the growth in the experiment on HCC-2998 colon and with KM12 colon were 44.4% and 26.7%, respectively.

As to `CCCCCCCCCCCC1=NCCCN1CCCC`, the growth in the experiment with T-47D breast is 97.4%; with BT-549 breast, 94.6%; with MDA-MB-435 melanoma, 110%; in the experiment with SW-620 colon it was 97.5%; with MCF7 breast, 91.1%; with HCT-116 colon it was 83.6%. The results for the growth with HCC-2998 colon and with KM12 colon were 75.7% and 103%, respectively.

`O=C1C=CC(=O)N1c1cc(Cl)c(Cl)cc1Cl`: the growth in the experiment with T-47D breast was 103%; with BT-549 breast, 97.9%; in the experiment on MDA-MB-435 melanoma, 106%; with SW-620 colon, 110%; with MCF7 breast it was 87.8%; with HCT-116 colon it was 90%. Moreover, the growth in the experiment with HCC-2998 colon is 103%; with KM12 colon it was 106%.

As to `CCN(CC)c1ccc(/C=C\C(=O)c2ccc(NC(C)=O)cc2)cc1`, the growth was 76.3% in the experiment with T-47D breast; 94.8% with BT-549 breast; 10.9% in the experiment with MDA-MB-435 melanoma; 42.5% with SW-620 colon; 71.3% in the experiment with MCF7 breast; 58.6% in the experiment on HCT-116 colon. The growth in the experiment with HCC-2998 colon was 77.9%; in the experiment with KM12 colon, 48.1%.

Turning to `Nc1cc(-c2ccccc2)ccc1O`, the growth in the experiment on T-47D breast was 88.3%; with BT-549 breast, 79.3%; with MDA-MB-435 melanoma, 111%; in the experiment on SW-620 colon, 121%; in the experiment on MCF7 breast it was 102%; in the experiment on HCT-116 colon it was 98.1%. In addition, the growth was 83.8% in the experiment with HCC-2998 colon and 102% in the experiment on KM12 colon.

As to `Nc1nc(N)c2cc(Sc3cccc(C(F)(F)F)c3)ccc2n1`, the growth with T-47D breast is 45%; in the experiment with BT-549 breast, 50.3%; with MDA-MB-435 melanoma, 28.8%; with SW-620 colon it was 22.5%; with MCF7 breast, 23.9%; with HCT-116 colon it was 15%. Besides, the growth was -57.2% (active) in the experiment with HCC-2998 colon and 24.8% with KM12 colon.

In the case of `CCc1cccc(CC)c1N1C(=O)C=CC1=O`, the growth was 102% in the experiment on T-47D breast; 116% with BT-549 breast; 111% in the experiment with MDA-MB-435 melanoma; 108% in the experiment on SW-620 colon; 110% in the experiment with MCF7 breast; 88.5% in the experiment with HCT-116 colon. Moreover, the growth with HCC-2998 colon was 117%; in the experiment on KM12 colon, 110%.

As to `CCc1oc2ccccc2c1C(=O)c1cc(Br)c(O)c(Br)c1`, the growth was 62.1% in the experiment with T-47D breast; 35.4% with BT-549 breast; -11.1% (active) with MDA-MB-435 melanoma; 61.4% in the experiment with SW-620 colon; 69.2% in the experiment on MCF7 breast; 73.5% with HCT-116 colon. In addition, the values for the growth in the experiment on HCC-2998 colon and in the experiment on KM12 colon were 85.9% and 77.5%, respectively.

As for `O=C1C=Cc2ccccc2/C1=C/c1nc(-c2ccccc2)oc1O`, the growth with T-47D breast was 65.5%; in the experiment on BT-549 breast, 102%; in the experiment on MDA-MB-435 melanoma, 97.5%; in the experiment on SW-620 colon it was 97.4%; in the experiment with MCF7 breast, 39.6%; in the experiment on HCT-116 colon, 81.5%. The growth with HCC-2998 colon was 129%; in the experiment with KM12 colon, 92.1%.

With `CCOC(=O)c1cc(CC)sc1NC(=O)CC(C)=O`, the growth is 34.8% with T-47D breast; 27.3% in the experiment on BT-549 breast; 68.8% in the experiment with MDA-MB-435 melanoma; 49.7% in the experiment on SW-620 colon; 15.9% in the experiment with MCF7 breast; 26.5% in the experiment on HCT-116 colon. Also, the growth in the experiment with HCC-2998 colon was 69.4%; in the experiment with KM12 colon, 47.1%.

For the molecule `O=C(O)c1cc2c(s1)C(=O)c1sccc1C2=O`, the growth with T-47D breast was 36%; in the experiment with BT-549 breast, -89.8% (active); in the experiment with MDA-MB-435 melanoma, -99.6% (active); with SW-620 colon, -3.95% (active); in the experiment on MCF7 breast it was -56.6% (active); with HCT-116 colon, -27.7% (active). Further, the values for the growth in the experiment on HCC-2998 colon and in the experiment on KM12 colon were 8.88% (active) and 79.9%, respectively.

`C/C=C/c1cc2c(c(=O)o1)C(=O)[C@@H](O)[C@H](C)O2`: the growth with T-47D breast was 20.4%; in the experiment with BT-549 breast it was 18.2%; with MDA-MB-435 melanoma it was 65.6%; in the experiment with SW-620 colon it was 19.5%; with MCF7 breast, 26.1%; in the experiment with HCT-116 colon, 14.1%. Also, the growth in the experiment on HCC-2998 colon was 79.5%; in the experiment on KM12 colon, 42.2%.

In the case of `Cc1c(O)ccc(SC#N)c1C`, the growth was 94% in the experiment with T-47D breast; 104% with BT-549 breast; 105% in the experiment with MDA-MB-435 melanoma; 103% in the experiment on SW-620 colon; 116% in the experiment on MCF7 breast; 88% in the experiment with HCT-116 colon. Moreover, the growth is 96.5% in the experiment with HCC-2998 colon and 97.2% in the experiment with KM12 colon.
